# The panel holds about 79,000 compounds, 15% with a hit somewhere; the sample as a whole holds those more often. Values without a mark were called inactive. Calls of active or inactive are those of the source. Cut-off read from the data, not from the text of the source: active = growth inhibition above about 70%; inactive = the rest.
# How the values were obtained:
# [1] = NCI Yeast Anticancer Drug Screen. Data for the rad52 strain (AID 147);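 note: 0% = growth of vehicle-treated control cultures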; conditions: S. cerevisiae rad52 mutant growth inhibition, active compounds read high
# How it was run: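 Genetically altered yeast (DNA damage repair defect) treated with compound; inhibition calculated relative to vehicle.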
# [2] = NCI Yeast Anticancer Drug Screen. Data for the wt1 strain (AID 149);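 note: 0% = growth of vehicle-treated wt1 cultures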; conditions: S. cerevisiae wt1 strain (SPY 50644) growth inhibition, active compounds read high
# How it was run: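 The wt1 strain was treated with compounds, and growth was compared with vehicle-treated cultures to give inhibition.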
# [3] = NCI Yeast Anticancer Drug Screen. Data for the rad50EPP+ strain (AID 151);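 note: 0% = growth of vehicle-treated control cultures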; conditions: S. cerevisiae rad50 mutant strain, active compounds read high
# How it was run: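 Strain rad50EPP+; compound exposure; % growth inhibition vs vehicle.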
# [4] = NCI Yeast Anticancer Drug Screen. Data for the mgt1 strain (AID 153); conditions: S. cerevisiae mgt1 mutant growth inhibition, active compounds read high
# How it was run: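 Read-out: yeast growth inhibition vs vehicle control. Strain mgt1, drawn from a panel altered in DNA damage repair or cell cycle control.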
# [5] = NCI Yeast Anticancer Drug Screen. Data for the rad50 strain (AID 155);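 note: 0% = growth of vehicle-only cultures of the same strain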; conditions: S. cerevisiae rad50 strain growth inhibition, active compounds read high
# How it was run: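 Cells are treated with compound, grown, and their growth is then scored against vehicle-only cultures of the same repair-deficient yeast strain.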
# [6] = NCI Yeast Anticancer Drug Screen. Data for the mec2-1 strain (AID 157); conditions: S. cerevisiae mec2-1 strain, active compounds read high
# How it was run: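 Cells of the genetically defined mec2-1 yeast strain are incubated with test compound. Inhibition of growth is calculated against vehicle-treated controls.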
# [7] = NCI Yeast Anticancer Drug Screen. Data for the rad14 strain (AID 159);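 note: 0% = growth of vehicle-treated control cultures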; conditions: S. cerevisiae rad14 strain growth inhibition, active compounds read high
# How it was run: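 Readout: yeast growth inhibition, referenced to vehicle-only cultures. Strain bears a defined alteration in DNA damage repair.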
# [8] = NCI Yeast Anticancer Drug Screen. Data for the sgs1 mgt1 strain (AID 161);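 note: 0% = growth of cultures given vehicle only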; conditions: S. cerevisiae sgs1 mgt1 strain, active compounds read high
# How it was run: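 Inhibition of yeast growth, normalised to vehicle-treated controls, is reported for a strain bearing genetic alterations in DNA damage repair.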
# [9] = NCI Yeast Anticancer Drug Screen. Data for the CLN2oe strain (AID 163);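 note: 0% = growth of vehicle-only control cultures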; conditions: S. cerevisiae CLN2oe strain, active compounds read high
# How it was run: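 Strain altered in cell-cycle control, incubated with compound; growth compared to solvent-treated controls.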
# [10] = NCI Yeast Anticancer Drug Screen. Data for the cln2 rad14 strain (AID 165);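 note: 0% = growth equal to vehicle treated cultures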; conditions: S. cerevisiae cln2 rad14 strain, active compounds read high
# How it was run: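 The screen exposed genetically defined yeast (cln2 rad14) to test compounds and scored growth inhibition relative to vehicle-treated controls.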
# [11] = NCI Yeast Anticancer Drug Screen. Data for the bub3 strain (AID 167); conditions: S. cerevisiae bub3 mutant strain, active compounds read high
# How it was run: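 Part of a panel of yeast mutants defective in DNA damage repair or cell cycle regulation. Each strain is grown with compound, and inhibition is calculated relative to solvent-treated cultures.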
# [12] = NCI Yeast Anticancer Drug Screen. Data for the wt2 strain (AID 169);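 note: 0% = growth of vehicle-treated yeast cultures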; conditions: S. cerevisiae wt2 strain growth inhibition, active compounds read high
# How it was run: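 Steps: yeast strain treated with compound; growth recorded; inhibition calculated relative to cultures given vehicle alone.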
# [13] = NCI Yeast Anticancer Drug Screen. Data for the mlh1 strain (AID 171);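 note: 0% = growth of vehicle-treated control cultures of the same strain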; conditions: S. cerevisiae mlh1 strain growth inhibition, active compounds read high
# How it was run: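 Yeast screen: mutant strain plus compound, growth scored against vehicle control wells.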
# [14] = NCI Yeast Anticancer Drug Screen. Data for the sgs1 strain (AID 173);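 note: 0% = growth of vehicle-only control cultures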; conditions: S. cerevisiae sgs1 mutant, active compounds read high
# How it was run: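 Inhibition of yeast growth served as the measure. The mutant strain was treated with each compound, and growth was normalised to cultures receiving vehicle alone.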
# [15] = NCI Yeast Anticancer Drug Screen. Data for the mlh1 rad18 strain (AID 175); conditions: S. cerevisiae mlh1 rad18 strain growth inhibition, active compounds read high
# How it was run: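 Compound-treated yeast growth, normalised to vehicle controls. Strain bears defined DNA repair mutations.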
# [16] = NCI Yeast Anticancer Drug Screen. Data for the rad18 strain (AID 177); conditions: S. cerevisiae rad18 mutant growth inhibition, active compounds read high
# How it was run: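 Inhibition values reflect reduced yeast growth compared with vehicle-treated controls, using a strain engineered with a DNA damage repair defect.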
# [17] = at 5.0 µM (retest, dose inferred, filed as 0.5)
# [18] = at 50.0 µM (retest, dose inferred, filed as 5.0)
smiles,measurement,setting,value
Oc1ccc2ccccc2c1C(c1ccc(Cl)cc1)c1c(O)ccc2ccccc12,growth inhibition,[1]; at 1.2 µM,-39%
same,growth inhibition,[1]; at 3.7 µM,-23%
same,growth inhibition,[1]; at 11.0 µM,-17%
same,growth inhibition,[1]; at 33.0 µM,51%
same,growth inhibition,[1]; at 100.0 µM,84% (active)
same,growth inhibition,[2]; at 1.2 µM,15%
same,growth inhibition,[2]; at 3.7 µM,-17%
same,growth inhibition,[2]; at 11.0 µM,2%
same,growth inhibition,[2]; at 33.0 µM,55%
same,growth inhibition,[2]; at 100.0 µM,84% (active)
same,growth inhibition,[3]; at 1.2 µM,-50%
same,growth inhibition,[3]; at 3.7 µM,-61%
same,growth inhibition,[3]; at 11.0 µM,-55%
same,growth inhibition,[3]; at 33.0 µM,-50%
same,growth inhibition,[3]; at 100.0 µM,-44%
same,growth inhibition,[4]; at 1.2 µM,-34%
same,growth inhibition,[4]; at 3.7 µM,-26%
same,growth inhibition,[4]; at 11.0 µM,-14%
same,growth inhibition,[4]; at 33.0 µM,43%
same,growth inhibition,[4]; at 100.0 µM,88% (active)
same,growth inhibition,[5]; at 1.2 µM,-3%
same,growth inhibition,[5]; at 3.7 µM,3%
same,growth inhibition,[5]; [17],99% (active)
same,growth inhibition,[5]; at 11.0 µM,12%
same,growth inhibition,[5]; at 33.0 µM,55%
same,growth inhibition,[5]; [18],99% (active)
same,growth inhibition,[5]; at 50.0 µM,68.3%
same,growth inhibition,[5]; at 100.0 µM,89% (active)
same,growth inhibition,[6]; at 1.2 µM,-72%
same,growth inhibition,[6]; at 3.7 µM,-67%
same,growth inhibition,[6]; [17],99% (active)
same,growth inhibition,[6]; at 11.0 µM,-39%
same,growth inhibition,[6]; at 33.0 µM,56%
same,growth inhibition,[6]; [18],99% (active)
same,growth inhibition,[6]; at 50.0 µM,83.9% (active)
same,growth inhibition,[6]; at 100.0 µM,84% (active)
same,growth inhibition,[7]; at 1.2 µM,-61%
same,growth inhibition,[7]; at 3.7 µM,-54%
same,growth inhibition,[7]; at 11.0 µM,-60%
same,growth inhibition,[7]; at 33.0 µM,-7%
same,growth inhibition,[7]; at 100.0 µM,84% (active)
same,growth inhibition,[8]; [17],-2%
same,growth inhibition,[8]; [18],94% (active)
same,growth inhibition,[8]; at 50.0 µM,19.4%
same,growth inhibition,[9]; at 1.2 µM,0%
same,growth inhibition,[9]; at 3.7 µM,5%
same,growth inhibition,[9]; at 11.0 µM,21%
same,growth inhibition,[9]; at 33.0 µM,83% (active)
same,growth inhibition,[9]; at 100.0 µM,82% (active)
same,growth inhibition,[10]; [17],56%
same,growth inhibition,[10]; [18],95% (active)
same,growth inhibition,[10]; at 50.0 µM,76.8% (active)
same,growth inhibition,[11]; at 1.2 µM,-6%
same,growth inhibition,[11]; at 3.7 µM,-15%
same,growth inhibition,[11]; [17],29%
same,growth inhibition,[11]; at 11.0 µM,-1%
same,growth inhibition,[11]; at 33.0 µM,39%
same,growth inhibition,[11]; [18],92% (active)
same,growth inhibition,[11]; at 50.0 µM,78.2% (active)
same,growth inhibition,[11]; at 100.0 µM,87% (active)
same,growth inhibition,[12]; at 1.2 µM,-22%
same,growth inhibition,[12]; at 3.7 µM,-36%
same,growth inhibition,[12]; at 11.0 µM,-20%
same,growth inhibition,[12]; at 33.0 µM,16%
same,growth inhibition,[12]; at 100.0 µM,80% (active)
same,growth inhibition,[13]; at 1.2 µM,-41%
same,growth inhibition,[13]; at 3.7 µM,-25%
same,growth inhibition,[13]; at 11.0 µM,-32%
same,growth inhibition,[13]; at 33.0 µM,26%
same,growth inhibition,[13]; at 100.0 µM,85% (active)
same,growth inhibition,[14]; at 1.2 µM,-29%
same,growth inhibition,[14]; at 3.7 µM,-39%
same,growth inhibition,[14]; at 11.0 µM,-25%
same,growth inhibition,[14]; at 33.0 µM,38%
same,growth inhibition,[14]; at 100.0 µM,88% (active)
same,growth inhibition,[15]; [17],99% (active)
same,growth inhibition,[15]; [18],99% (active)
same,growth inhibition,[15]; at 50.0 µM,54%
same,growth inhibition,[16]; at 1.2 µM,-30%
same,growth inhibition,[16]; at 3.7 µM,-8%
same,growth inhibition,[16]; at 11.0 µM,2%
same,growth inhibition,[16]; at 33.0 µM,50%
same,growth inhibition,[16]; at 100.0 µM,87% (active)

# From PubChem BioAssay (NCI)
